The nature of experiment [1]: NCI Yeast Anticancer Drug Screen. Data for the rad50 strain (AID 155).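 Further: 0% = growth of vehicle-only cultures of the same strain.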 The settings on record: S. cerevisiae rad50 strain growth inhibition; at 50.0 µM; active compounds read high. An outline of the steps: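 Vehicle-treated cultures provide the reference for the growth inhibition reported for compound-exposed, repair-deficient yeast.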
Experiment [2] can be described thus: NCI Yeast Anticancer Drug Screen. Data for the mec2-1 strain (AID 157). The settings on record: S. cerevisiae mec2-1 strain, at 50.0 µM, active compounds read high. The procedure, abridged:
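mec2-1 yeast strain, carrying an alteration in DNA damage repair or cell cycle control, was exposed to compounds; growth inhibition was measured relative to vehicle-treated controls.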

Experiment [3] in a line: NCI Yeast Anticancer Drug Screen. Data for the sgs1 mgt1 strain (AID 161).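 Further: 0% = growth of cultures given vehicle only.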 Conditions: S. cerevisiae sgs1 mgt1 strain, at 50.0 µM, active compounds read high. An outline of the steps: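 Percent growth inhibition was derived by comparing compound-exposed mutant yeast with vehicle-exposed cultures. The strain carries alterations in DNA damage repair.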
A short description of experiment [4]: NCI Yeast Anticancer Drug Screen. Data for the cln2 rad14 strain (AID 165).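 Further: 0% = growth equal to vehicle treated cultures.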 The settings on record: S. cerevisiae cln2 rad14 strain, at 50.0 µM, active compounds read high. An outline of the steps: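 Yeast carrying cln2 and rad14 alterations (cell cycle control and DNA damage repair) were exposed to compounds. Growth inhibition was measured against vehicle-treated controls.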

Experiment [5] in a line: NCI Yeast Anticancer Drug Screen. Data for the bub3 strain (AID 167). The settings on record: S. cerevisiae bub3 mutant strain, at 50.0 µM, active compounds read high. An outline of the steps: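 Mutant yeast screening strain plus compound; vehicle-treated cultures serve as the 0% inhibition reference.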
Experiment [6] is described as follows: NCI Yeast Anticancer Drug Screen. Data for the mlh1 rad18 strain (AID 175). Conditions: S. cerevisiae mlh1 rad18 strain growth inhibition; at 50.0 µM; active compounds read high. An outline of the steps: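 Growth inhibition of the yeast strain was measured after compound exposure and expressed relative to vehicle-treated controls. The strain carries defined defects in DNA damage repair.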

The panel holds about 79,000 compounds, 15% with a hit somewhere; the sample as a whole holds those more often. A number with no mark means an inactive call. The source made the active and inactive calls. No stated cut-off is given here; in the data, active means growth inhibition above about 70%; inactive means the rest.

Consider `COc1cccc2c1CCC(=O)C2C` (stereo not given), for which the growth inhibition is 35.1% in experiment [1]; -0.9% in experiment [2]; 14.3% in experiment [3]; -5.45% in experiment [4]; 13.6% in experiment [5]; 22.9% in experiment [6].

Regarding `CC1(C)CCC2(CO)C(=C3C=CC4C5(C)CCC(O)C(C)(CO)C5CCC4(C)C3(C)CC2O)C1` (stereo not given), the growth inhibition is 0.45% in experiment [1]; -31.8% in experiment [2]; -0.75% in experiment [3]; -3.35% in experiment [4]; -9.5% in experiment [5]; 11.4% in experiment [6].

On to `Cn1cc(/C=C\C(=O)O)c2ccccc21`, for which the growth inhibition in experiment [1] was -10.7%; in experiment [2] it was -0.6%; in experiment [3], 6.7%; in experiment [4], -35.2%; in experiment [5] it was -26.9%; in experiment [6] it was 6.4%.

In the case of `CC1=COC2(CC1)OC1CC3C4CCC5CC(O)CCC5(C)C4CCC3(C)C1C2C` (stereo not given), the growth inhibition in experiment [1] is 72.5% (active); in experiment [2], 60%; in experiment [3], 87.3% (active); in experiment [4], 45.5%; in experiment [5], 39.5%; in experiment [6], 83% (active).

With `CCCCNC(=S)N/N=C/c1ccc(OC)cc1`, the growth inhibition in experiment [1] was -10.8%; in experiment [2], 1.55%; in experiment [3], -1.3%; in experiment [4], -41%; in experiment [5], -1.85%; in experiment [6], -6.45%.

In the case of `CCN(CC)CCNC(=O)c1cn2c(ccc3sc4ccccc4c(=O)c32)n1`, the growth inhibition in experiment [1] was 70.8% (active); in experiment [2], 57.5%; in experiment [3], 48.7%; in experiment [4] it was 38.3%; in experiment [5] it was 26.3%; in experiment [6] it was 28.8%.

On to `COC(=O)C(=O)C1(C)CCc2c(ccc3ccc(OC)cc23)C1=O` (stereo not given), for which the growth inhibition in experiment [1] is -32.8%; in experiment [2] it was -3.1%; in experiment [3], -5.9%; in experiment [4], -31.9%; in experiment [5], 19.9%; in experiment [6], -5.65%.

Turning to `CC(=O)Oc1ccccc1[C@H]1CC(=O)C[C@H](c2ccccc2OC(C)=O)C12C(=O)c1ccccc1C2=O`, the growth inhibition is -12.8% in experiment [1]; -18.4% in experiment [2]; -7.55% in experiment [3]; 30.1% in experiment [4]; -17.4% in experiment [5]; 9.3% in experiment [6].

For `Cc1cc(N(CCC#N)CCC#N)ccc1/C=C1N=C(/C=C\c2ccccc2)N(c2ccc(C(=O)O)cc2)C\1=O`, the growth inhibition was -3.65% in experiment [1]; -45.5% in experiment [2]; -16.9% in experiment [3]; -6.3% in experiment [4]; -16.4% in experiment [5]; -26.1% in experiment [6].

For the compound `Cc1ccccc1N(CCC#N)C1=NN(C(=O)CC(=O)Nc2ccc(Cl)cc2)C(c2ccccc2)C1` (stereo not given), the growth inhibition in experiment [1] was 6.35%; in experiment [2], -9.05%; in experiment [3] it was -0.2%; in experiment [4] it was 15%; in experiment [5] it was -16.1%; in experiment [6], -5.35%.

With `CC(C)CCCC(C)C1CCC2C3CCC4CC(O)C5(CC4(C)C3CCC12C)SCCS5` (stereo not given), the growth inhibition in experiment [1] is 41%; in experiment [2], 10.9%; in experiment [3] it was 15.1%; in experiment [4], 18.4%; in experiment [5], -6.35%; in experiment [6] it was 18.4%.

In the case of `CCOC(=O)COc1cc2c(cc1Cc1ccc(OC)cc1)OCO2`, the growth inhibition was -5.4% in experiment [1]; -7.45% in experiment [2]; 5.45% in experiment [3]; 6.2% in experiment [4]; 39.4% in experiment [5]; 11.7% in experiment [6].

With `CCOC(=N)CC(=O)Nc1ccccc1CC`, the growth inhibition is 17.8% in experiment [1]; -0.05% in experiment [2]; 11.6% in experiment [3]; 4.05% in experiment [4]; 12.1% in experiment [5]; 20.9% in experiment [6].

As to `CC1CC12OC(=O)N(c1cc(Cl)cc(Cl)c1)C2=O` (stereo not given), the growth inhibition is 1.7% in experiment [1]; 8.9% in experiment [2]; 14.3% in experiment [3]; 35.1% in experiment [4]; -2.05% in experiment [5]; 16.6% in experiment [6].

Regarding `CN(C)CCNC(=O)CN`, the growth inhibition in experiment [1] is 0.15%; in experiment [2], -12.2%; in experiment [3], 4.1%; in experiment [4], -0.6%; in experiment [5], 5.9%; in experiment [6], 2.75%.

As for `CC(C)[Si]1(C(C)C)N([Si](C)(C)F)[Si](C(C)C)(C(C)C)N1[Si](C)(C)F`, the growth inhibition in experiment [1] was 7.7%; in experiment [2], 6.25%; in experiment [3], -3.05%; in experiment [4], 21%; in experiment [5], -4.45%; in experiment [6], 26.2%.

Take `N#CN(Cc1ccccc1)Cc1ccccc1`: the growth inhibition in experiment [1] was -1.25%; in experiment [2], 23.7%; in experiment [3], 7.75%; in experiment [4], 0.6%; in experiment [5], 10.7%; in experiment [6], 4%.

As to `CCN(CC)CC(c1ccccc1)C(C)(O)c1ccccc1` (stereo not given), the growth inhibition is -2% in experiment [1]; -10.1% in experiment [2]; -8% in experiment [3]; 10.9% in experiment [4]; 27.4% in experiment [5]; -22.4% in experiment [6].

`NC(=S)N=Nc1c(O)[nH]c2c(Cl)cc(Cl)cc12`: the growth inhibition in experiment [1] is 6.7%; in experiment [2], -14.2%; in experiment [3], 28.6%; in experiment [4], 7.15%; in experiment [5], 13.8%; in experiment [6] it was -8.95%.

Regarding `Cc1ccc(/C=N/S(=O)(=O)Cc2ccccc2)cc1`, the growth inhibition was -11.6% in experiment [1]; 3.8% in experiment [2]; 10.2% in experiment [3]; 4.9% in experiment [4]; 0.15% in experiment [5]; -0.15% in experiment [6].
